The values below come from PubChem BioAssay (EPA / NIEHS).

The term AC50 denotes the concentration giving half of the maximal activity seen.

Each structure is given as a SMILES string. Activity calls are given as the source filed them. Rule for the calls: active = hit-call score of the fitted dose curve at least 0.9, where 1 is the maximum; inactive = score below 0.9.

Read-out in experiment [1]: Tissue Factor, F3 (gene 2152)
Nature of the experiment: BSK_CASM3C_TissueFactor: BioMAP Diversity Plus: CASM3C Assay for Tissue Factor Biomarker Activity (AID 2283052).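 Note: cell surface tissue factor protein level read by ELISA.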 Conditions: primary human coronary artery smooth muscle cells; actives raise or lower the signal.

Read-out in experiment [2]: Interferon-gamma inducible Protein 10 (IP10), CXCL10 (gene 3627)
Nature of the experiment: BSK_hDFCGF_IP10: BioMAP Diversity Plus: hDFCGF Assay for Interferon-gamma inducible Protein 10 (IP10) Biomarker Activity (AID 2283053). The settings on record: primary human foreskin fibroblasts; actives raise or lower the signal. The gist of the method: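 Cells: human dermal foreskin fibroblasts. Exposure: 24 h post-dosing. Detection: IP-10 ELISA, with values expressed against DMSO controls and fitted in both directions.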

Read-out in experiment [3]: Urokinase-type plasminogen activator receptor (uPAR), PLAUR (gene 5329)
Nature of the experiment: BSK_CASM3C_uPAR: BioMAP Diversity Plus: CASM3C Assay for Urokinase-type plasminogen activator receptor (uPAR) Biomarker Activity (AID 2283054).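 Note: cell-surface uPAR protein level quantified by ELISA.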 The settings on record: primary human coronary artery smooth muscle cells; actives raise or lower the signal.

Read-out in experiment [4]: Vascular cell adhesion molecule 1 (VCAM1), VCAM1 (gene 7412)
Nature of the experiment: BSK_CASM3C_VCAM1: BioMAP Diversity Plus: CASM3C Assay for Vascular cell adhesion molecule 1 (VCAM1) Biomarker Activity (AID 2283055).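 Note: VCAM-1 protein level quantified by ELISA on the cells.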 Conditions: primary human coronary artery smooth muscle cells; actives raise or lower the signal.

Read-out in experiment [5]: Collagen III, COL3A1 (gene 1281)
In words: BSK_hDFCGF_CollagenIII: BioMAP Diversity Plus: hDFCGF Assay for Collagen III Biomarker Activity (AID 2283056). The settings on record: primary human foreskin fibroblasts; actives raise or lower the signal. The gist of the method:
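Response relative to DMSO, fitted in both directions, reflects ELISA-measured collagen III in human primary skin fibroblasts 24 h after compound addition.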

Read-out in experiment [6]: Epidermal growth factor receptor (EGFR), EGFR (gene 1956)
Nature of the experiment: BSK_hDFCGF_EGFR: BioMAP Diversity Plus: hDFCGF Assay for Epidermal growth factor receptor (EGFR) Biomarker Activity (AID 2283057). Conditions: primary human foreskin fibroblasts; actives raise or lower the signal. The gist of the method:
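Dosing human primary skin fibroblasts, then measuring surface EGFR by ELISA at 24 h, gives the endpoint; gains and losses relative to DMSO were fitted in both directions.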

Read-out in experiment [7]: Interleukin-8 (IL8), CXCL8 (gene 3576)
In words: BSK_hDFCGF_IL8: BioMAP Diversity Plus: hDFCGF Assay for Interleukin-8 (IL8) Biomarker Activity (AID 2283058). Conditions: primary human foreskin fibroblasts; actives raise or lower the signal. In outline:
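Fibroblast monolayers (human foreskin, hDFCGF) received test chemical for 24 h before ELISA detection of IL-8; either increases or decreases relative to DMSO count as activity.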

A short description of experiment [8]: BSK_hDFCGF_Proliferation: Cell Proliferation Assessment in the BioMAP Diversity Plus: hDFCGF Assay (AID 2283059).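 Note: curves fitted for both rise and fall of signal versus DMSO baseline.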 Conditions: primary human foreskin fibroblasts. The gist of the method: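 Sub-confluent human foreskin fibroblast cultures receive test chemical […]. Relative cell number is quantified by sulforhodamine B staining (0.1%, after 10% TCA fixation) at 560 nm, with bidirectional fitting referenced to DMSO.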

Read-out in experiment [9]: Macrophage colony-stimulating factor (MCSF), CSF1 (gene 1435)
Nature of the experiment: BSK_hDFCGF_MCSF: BioMAP Diversity Plus: hDFCGF Assay for Macrophage colony-stimulating factor (MCSF) Biomarker Activity (AID 2283060). The settings on record: primary human foreskin fibroblasts; actives raise or lower the signal. In outline: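 fibroblasts (human foreskin, primary), 24 h post-dose; M-CSF by ELISA; bidirectional fit, DMSO = baseline.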

Experiment [10] can be described thus: BSK_hDFCGF_SRB: Viability Assessment in the BioMAP Diversity Plus: hDFCGF Assay (AID 2283061).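 Note: cells exposed to compound for 24 h before the read.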 Conditions: primary human foreskin fibroblasts. In outline:
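SRB-based viability read on primary human skin fibroblasts at 24 h: TCA fixation, 0.1% dye, 560 nm. Gain or loss of signal is fitted against the DMSO negative control.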

Read-out in experiment [11]: TIMP metallopeptidase inhibitor 1 (TIMP1), TIMP1 (gene 7076)
In words: BSK_hDFCGF_TIMP1: BioMAP Diversity Plus: hDFCGF Assay for TIMP metallopeptidase inhibitor 1 (TIMP1) Biomarker Activity (AID 2283062). Conditions: primary human foreskin fibroblasts; actives raise or lower the signal. The gist of the method: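 Bidirectional curve fitting against DMSO baseline yielded this endpoint, based on ELISA detection of TIMP-1 in primary human foreskin fibroblasts exposed to compound for 24 h.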

Read-out in experiment [12]: Monokine induced gamma interferon (MIG), CXCL9 (gene 4283)
In words: BSK_hDFCGF_MIG: BioMAP Diversity Plus: hDFCGF Assay for Monokine induced gamma interferon (MIG) Biomarker Activity (AID 2283063). Conditions: primary human foreskin fibroblasts; actives raise or lower the signal. The gist of the method:
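Endpoint derived by bidirectional fitting relative to DMSO; MIG quantified via ELISA in primary human foreskin fibroblasts harvested 24 h after dosing.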

Read-out in experiment [13]: Matrix Metallopeptidase 1 (MMP1), MMP1 (gene 4312)
In words: BSK_hDFCGF_MMP1: BioMAP Diversity Plus: hDFCGF Assay for Matrix Metallopeptidase 1 (MMP1) Biomarker Activity (AID 2283064). Conditions: primary human foreskin fibroblasts; actives raise or lower the signal. In outline: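 ELISA read-out of MMP1 from human foreskin fibroblasts (primary skin cells), 24 h post-dose. Gain or loss of signal was fitted bidirectionally versus DMSO negative control; cytotoxicity was checked by SRB in parallel cultures.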

Read-out in experiment [14]: Vascular cell adhesion molecule 1 (VCAM1), VCAM1 (gene 7412)
In words: BSK_hDFCGF_VCAM1: BioMAP Diversity Plus: hDFCGF Assay for Vascular cell adhesion molecule 1 (VCAM1) Biomarker Activity (AID 2283065).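 For AC50: VCAM-1 protein level quantified by ELISA after 24 h chemical exposure.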 The settings on record: primary human foreskin fibroblasts; actives raise or lower the signal. In outline: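 Measured after 24 h chemical treatment of primary human skin fibroblasts, VCAM-1 was detected by ELISA and concentration-response analysed in both directions versus DMSO vehicle.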

Read-out in experiment [15]: Plasminogen activator inhibitor-1 (PAI1), SERPINE1 (gene 5054)
In words: BSK_hDFCGF_PAI1: BioMAP Diversity Plus: hDFCGF Assay for Plasminogen activator inhibitor-1 (PAI1) Biomarker Activity (AID 2283066). Conditions: primary human foreskin fibroblasts; actives raise or lower the signal. In outline:
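Fibroblasts from human foreskin were treated with test chemical. After 24 h, PAI-1 was measured by ELISA. Activity was fitted in both directions relative to DMSO.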

Read-out in experiment [16]: Intercellular Adhesion Molecule 1 (ICAM1), ICAM1 (gene 3383)
Nature of the experiment: BSK_KF3CT_ICAM1: BioMAP Diversity Plus: KF3CT Assay for Intercellular Adhesion Molecule 1 (ICAM1) Biomarker Activity (AID 2283067). Conditions: primary human keratinocytes with fibroblasts; actives raise or lower the signal. In outline: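 Bidirectional curve fitting against a DMSO baseline was applied to ICAM-1 ELISA signal from primary human skin co-cultures harvested 24 h after treatment, with SRB staining of parallel wells for overt cytotoxicity.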

Read-out in experiment [17]: Interferon-gamma inducible Protein 10 (IP10), CXCL10 (gene 3627)
Nature of the experiment: BSK_KF3CT_IP10: BioMAP Diversity Plus: KF3CT Assay for Interferon-gamma inducible Protein 10 (IP10) Biomarker Activity (AID 2283068). The settings on record: primary human keratinocytes with fibroblasts; actives raise or lower the signal. The gist of the method:
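ELISA read-out of IP-10 after 24 h chemical dosing of human skin primary co-culture (keratinocytes, foreskin fibroblasts). Gain or loss of signal relative to DMSO, bidirectional curve fit.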

The nature of experiment [18]: BSK_KF3CT_SRB: Viability Assessment in the BioMAP Diversity Plus: KF3CT Assay (AID 2283069).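 Note: total protein by sulforhodamine B staining as a cytotoxicity measure; fitted for both signal gain and loss against DMSO baseline.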 Conditions: primary human keratinocytes with fibroblasts. The gist of the method:
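SRB read-out at 560 nm (0.1% stain, TCA-fixed cells) gauges overt cytotoxicity in a human skin keratinocyte–fibroblast co-culture 24 h post-dosing. Signal change was fitted bidirectionally relative to DMSO control.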

Read-out in experiment [19]: Interleukin-1 alpha (IL1a), IL1A (gene 3552)
Nature of the experiment: BSK_KF3CT_IL1a: BioMAP Diversity Plus: KF3CT Assay for Interleukin-1 alpha (IL1a) Biomarker Activity (AID 2283070). The settings on record: primary human keratinocytes with fibroblasts; actives raise or lower the signal. The gist of the method:
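Primary skin co-culture (keratinocytes, foreskin fibroblasts), 24 h exposure; ELISA for IL-1a; bidirectional curve fit vs DMSO.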

Read-out in experiment [20]: TIMP metallopeptidase inhibitor 2 (TIMP2), TIMP2 (gene 7077)
In words: BSK_KF3CT_TIMP2: BioMAP Diversity Plus: KF3CT Assay for TIMP metallopeptidase inhibitor 2 (TIMP2) Biomarker Activity (AID 2283071). Conditions: primary human keratinocytes with fibroblasts; actives raise or lower the signal. In outline: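 Chemicals were dosed onto human skin primary co-cultures of keratinocytes and foreskin fibroblasts, and TIMP-2 was measured by ELISA after 24 hours. Activity in either direction was fitted relative to DMSO.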

Regarding `N#Cc1c(Cl)cccc1Cl`, the result in [1], in experiment [2], in experiment [3], in [4], in experiment [5] and in [6] was inactive. Further, the result in [7], in experiment [8], in experiment [9], in experiment [10], in experiment [11] and in experiment [12] was inactive. The result in [13], in experiment [14], in [15], in experiment [16], in experiment [17] and in experiment [18] was inactive. Also, the outcome in [19] and in experiment [20] was inactive.
On to `CCOC(=O)C(C)OC(=O)c1cc(Oc2ccc(C(F)(F)F)cc2Cl)ccc1[N+](=O)[O-]` (centres undefined), for which the outcome in [1], in [2], in experiment [3], in [4], in [6] and in experiment [7] was inactive. Besides, the outcome in [8], in experiment [10], in [11], in experiment [12], in experiment [13] and in experiment [14] was inactive. In addition, the result in experiment [15], in experiment [16], in experiment [17], in experiment [18], in experiment [19] and in [20] was inactive. Moreover, the AC50 was 6.41 µM (active) in experiment [5] and 8.12 µM (active) in experiment [9].
As to `CSC(=O)c1c(C(F)F)nc(C(F)(F)F)c(C(=O)SC)c1CC(C)C`, the result in experiment [1], in [3], in experiment [4], in experiment [5], in experiment [6] and in [10] was inactive. Moreover, the outcome in experiment [11], in experiment [12], in experiment [16], in experiment [17], in experiment [18] and in [19] was inactive. The result in [20] was inactive. In addition, the AC50 in [2] was 25.5 µM (active); in experiment [8], 30.6 µM (active); in [9] it was 11.4 µM (active); in [13] it was 4.27 µM (active); in experiment [14], 13.4 µM (active); in [15] it was 26.9 µM (active).
Turning to `CCCN(CC)CC1COC2(CCC(C(C)(C)C)CC2)O1` (centres undefined), the outcome in experiment [1], in [3], in experiment [4], in experiment [6], in experiment [7] and in experiment [9] was inactive. For the same molecule, the result in experiment [10], in experiment [14], in experiment [15], in [16], in [18] and in experiment [19] was inactive. The AC50 in [2] is 1.98 µM (active); in experiment [5], 1.25 µM (active); in [8] it was 5.6 µM (active); in experiment [11], 3.97 µM (active); in experiment [12] it was 0.602 µM (active); in experiment [13], 1.43 µM (active). In addition, the AC50 in experiment [17] was 3.97 µM (active); in experiment [20] it was 6.62 µM (active).
Turning to `CCSC(=O)N1CCCCCC1`, the result in experiment [1], in experiment [2], in experiment [3], in experiment [4], in experiment [5] and in experiment [6] was inactive. The outcome in experiment [7], in [8], in [9], in [10], in experiment [11] and in experiment [12] was inactive. The outcome in experiment [13], in [14], in [15], in [16], in experiment [17] and in experiment [18] was inactive. Besides, the outcome in experiment [19] and in [20] was inactive.
As to `O=C(O)c1c(Cl)ccc2cc(Cl)cnc12`, the result in experiment [1], in experiment [2], in experiment [3], in experiment [4], in experiment [5] and in experiment [6] was inactive. Besides, the result in experiment [7], in experiment [8], in experiment [9], in [10], in experiment [11] and in experiment [12] was inactive. Moreover, the result in experiment [13], in experiment [14], in experiment [15], in experiment [16], in experiment [17] and in [18] was inactive. Moreover, the result in [19] and in experiment [20] was inactive.
Turning to `CC(C)Nc1nc(Cl)nc(NC(C)C)n1`, the result in experiment [1], in [2], in [4], in experiment [5], in [6] and in experiment [7] was inactive. The result in [8], in experiment [9], in [10], in experiment [11], in [12] and in experiment [13] was inactive. Besides, the outcome in experiment [14], in experiment [15], in [16], in experiment [17], in experiment [18] and in experiment [19] was inactive. For the same molecule, the outcome in experiment [20] was inactive. Besides, the AC50 in [3] is 13.6 µM (active).
